Among the test systems are MST1R; MST4; MTOR; MUSK; MYLK2; MYLK4; MYLK.
What all share (details): concentration: 1 μM, replicates: in singlicate; n = 1
The test system of another assay is T1, MST1.
T1 construct: gene STK4

For a further assay, the system named is T2, MST2.
T2 construct: gene STK3

The subject of a further assay is T3, MST3.
T3 construct: gene STK24
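Also: KINOMEscan kinase panel screen.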

For the molecule `Cc1cnc(N)c(/C=C/c2cncc(C(=O)NCCc3ccc(Cl)cc3Cl)c2)c1.Cl` [GSK190937], the “%Inh” value is given as 29% with MST1R; 0% with MST1; 0% in the assay with MST2; 5% in the assay on MST3; 0% in the assay with MST4; 6% with MTOR. Also, the “%Inh” value with MUSK came out at 0%; in the assay on MYLK2, 0%; with MYLK4, 62%; in the assay with MYLK, 20%.

`CCc1ccc(-c2ccc3c(c2)-c2n[nH]cc2S(=O)(=O)N3C)cc1`: the “%Inh” value worked out at 0% in the assay with MST1R; 8% in the assay on MST1; 0% with MST2; 0% with MST3; 0% with MST4; 0% in the assay on MTOR. The “%Inh” value in the assay with MUSK, in the assay on MYLK2, in the assay with MYLK4 and in the assay on MYLK was 0% in each case.

Take `CCCCc1nn2ncccc2c1-c1ccnc(NC2CC2)n1` [GW684374]: the “%Inh” value with MST1R is 38%; with MST1 it was 0%; in the assay with MST2, 15%; in the assay with MST3, 0%; in the assay with MST4, 0%; with MTOR, 5%. For the same molecule, the “%Inh” value was 19% in the assay on MUSK, 0% in the assay on MYLK2, 52% in the assay on MYLK4 and 0% in the assay on MYLK.

Take `COc1ccc(-c2coc3ccc(-c4nnc(C)o4)cc23)cc1`: the “%Inh” value in the assay on MST1R is 0%; in the assay with MST1 it was 0%; with MST2, 0%; with MST3, 0%; in the assay with MST4, 0%; in the assay on MTOR, 5%. The “%Inh” value is given as 4% with MUSK, 18% in the assay with MYLK2, 14% in the assay with MYLK4 and 0% in the assay with MYLK.

Take `COC(=O)c1cccc(NC(=O)NC2CCN(c3ccnc(Nc4ccc(OC)cc4)n3)C2)c1` (centres unmarked) [GSK1379746]: the “%Inh” value is 42% in the assay on MST1R; 0% with MST1; 10% with MST2; 0% in the assay with MST3; 0% with MST4; 19% with MTOR. For the same molecule, the “%Inh” value with MUSK is recorded as 0%; in the assay on MYLK2, 4%; with MYLK4, 0%; in the assay with MYLK, 0%.

As for `Fc1ccc(-c2nn3cccc(F)c3c2-c2ccncc2)cc1` [GW475620], the “%Inh” value in the assay on MST1R amounted to 18%; in the assay with MST1 it was 30%; with MST2 it was 0%; in the assay on MST3, 0%; with MST4, 0%; in the assay with MTOR it was 20%. Moreover, the “%Inh” value stood at 11% in the assay on MUSK, 0% in the assay on MYLK2, 0% with MYLK4 and 14% in the assay with MYLK.

For the molecule `CCn1c(-c2ccccc2)nc2cnccc21` [SB-733416], the “%Inh” value was found to be 11% in the assay with MST1R; 27% in the assay with MST1; 6% in the assay on MST2; 0% with MST3; 0% with MST4; 31% with MTOR. Also, the “%Inh” value with MUSK is 16%; in the assay on MYLK2, 0%; with MYLK4 it was 2%; with MYLK, 0%.

Take `CNc1nc(-c2ccc3c(N)n[nH]c3c2)cc(N2C[C@@H](C(=O)NC3CCCCC3)OC[C@H]2C)n1` [GSK2375584]: the “%Inh” value with MST1R was determined as 30%; with MST1, 0%; in the assay on MST2, 0%; with MST3 it was 18%; in the assay with MST4 it was 0%; with MTOR, 0%. For the same molecule, the “%Inh” value with MUSK turned out to be 16%; in the assay with MYLK2, 0%; with MYLK4, 0%; in the assay on MYLK it was 18%.

Regarding `Cc1nccc(-c2c(-c3ccc(F)cc3)ncn2CCCN2CCOCC2)n1.Cl` [SB-282975], the “%Inh” value in the assay with MST1R is 0%; in the assay with MST1 it was 7%; with MST2 it was 5%; with MST3 it was 0%; in the assay on MST4, 5%; with MTOR, 21%. Further, the “%Inh” value is listed as 0% in the assay with MUSK, 6% in the assay with MYLK2, 0% in the assay with MYLK4 and 30% in the assay on MYLK.

Turning to `CC[C@@H]1CO[C@H](C(=O)Nc2ccccc2)CN1c1cc(-c2ccc3c(N)n[nH]c3c2)nc(NC)n1` [GSK2376236], the “%Inh” value with MST1R is listed as 26%; in the assay on MST1 it was 0%; with MST2, 10%; with MST3 it was 0%; in the assay with MST4, 0%; in the assay on MTOR it was 9%. Besides, the “%Inh” value came out at 2% in the assay on MUSK, 8% with MYLK2, 10% in the assay on MYLK4 and 22% in the assay with MYLK.

With `CC(=O)c1c(C)c2cnc(Nc3ccc(N4CCNCC4)cn3)nc2n(C2CCCC2)c1=O`, the “%Inh” value is 6% with MST1R; 0% with MST1; 0% in the assay with MST2; 5% with MST3; 0% with MST4; 55% in the assay on MTOR. The “%Inh” value with MUSK stood at 8%; in the assay with MYLK2, 6%; in the assay with MYLK4 it was 0%; with MYLK, 9%.

Regarding `COc1ccc(Nc2nccc(N3CCC(NC(=O)C(C)c4ccc(Cl)cc4)C3)n2)cc1` (centres unmarked) [GSK1379735], the “%Inh” value was 39% in the assay on MST1R; 44% in the assay with MST1; 26% in the assay on MST2; 0% in the assay on MST3; 3% with MST4; 26% in the assay on MTOR. Besides, the “%Inh” value is reported as 24% with MUSK, 3% with MYLK2, 2% with MYLK4 and 11% with MYLK.

Turning to `COc1cccc(NC(=O)Nc2ccc(C)c(-c3ccc(C(=O)Nc4ccncc4)cc3)c2)c1` [GSK1398474], the “%Inh” value in the assay on MST1R is given as 57%; in the assay on MST1, 18%; with MST2, 0%; with MST3, 10%; in the assay on MST4 it was 0%; with MTOR, 0%. Moreover, the “%Inh” value with MUSK is 1%; in the assay on MYLK2, 4%; in the assay with MYLK4, 3%; in the assay with MYLK it was 31%.

As for `FC(F)(F)c1ccccc1-c1cc(-c2c[nH]nc2-c2ccccn2)ccn1` [GW679396], the “%Inh” value in the assay on MST1R is on record as 13%; in the assay on MST1 it was 4%; in the assay on MST2, 0%; in the assay on MST3, 5%; with MST4, 0%; in the assay on MTOR it was 0%. Further, the “%Inh” value with MUSK amounted to 0%; with MYLK2, 26%; in the assay on MYLK4, 0%; in the assay with MYLK, 8%.

For the molecule `Nc1ncnc2occ(-c3ccc4c(c3)CCN4C(=O)Cc3cc(F)ccc3F)c12` [GSK2645446], the “%Inh” value in the assay on MST1R is reported as 11%; in the assay on MST1, 21%; in the assay with MST2, 0%; in the assay on MST3, 13%; with MST4, 0%; in the assay on MTOR it was 3%. In addition, the “%Inh” value with MUSK is 3%; in the assay on MYLK2, 27%; in the assay with MYLK4 it was 7%; with MYLK, 9%.

As to `COC(=O)C(NC(=O)NC1CCN(c2ccnc(Nc3ccc(F)cc3)n2)C1)c1ccccc1` (centres unmarked) [GSK1379712], the “%Inh” value in the assay on MST1R worked out at 35%; with MST1 it was 0%; in the assay on MST2, 28%; with MST3 it was 3%; in the assay with MST4 it was 0%; with MTOR, 31%. Also, the “%Inh” value with MUSK turned out to be 12%; in the assay on MYLK2, 10%; with MYLK4, 13%; in the assay with MYLK it was 12%.

On to `COc1cccc(CNC(=O)NC2CCN(c3ccnc(Nc4ccc(F)cc4)n3)C2)c1` (centres unmarked) [GSK1379723], for which the “%Inh” value with MST1R amounted to 44%; with MST1, 11%; with MST2, 0%; in the assay on MST3 it was 0%; in the assay on MST4 it was 0%; with MTOR, 15%. The “%Inh” value is listed as 7% in the assay on MUSK, 0% in the assay on MYLK2, 0% in the assay with MYLK4 and 0% in the assay on MYLK.

The values are drawn from publication PMC5540273 (PLoS ONE, 2017).
